Experimental data taken from PubChem BioAssay.
The source made the active and inactive calls.

Test: basal CRE-LacZ reporter activity in PC12 – cell-based, unstimulated, primary screen (AID 1145)
Settings: no forskolin, luminescence, 4.5 h, higher = more signal, called active from +8 up or from −8 down
For `CCOC(=O)CCN1C(=O)[C@H]2[C@H]3[C@H](O)[C@H](O)CC(=NNC(=O)OCc4ccccc4)[C@@H]3CC[C@H]2C1=O`, the z-score was 0.161 (inactive).
For `C[C@@H](c1ccccc1)N1C(=O)[C@H]2[C@H]3[C@H](O)[C@H](O)CC(=NOCc4ccccc4)[C@H]3CC[C@H]2C1=O`, the z-score was 0.0687 (inactive).
With `COC(=O)CC=C[C@@H](C)[C@@H](C=NOC[C@@H](O)[C@H]1O[C@@H]2OC(C)(C)O[C@@H]2[C@H]1O)NS(=O)(=O)c1ccc(C)cc1` the z-score was -0.245 (inactive).
For `O=C(NN=C1C[C@@H](O)[C@@H](O)[C@@H]2[C@@H]3C(=O)N(C4CCCCC4)C(=O)[C@@H]3CC[C@H]12)OCc1ccccc1`, the z-score was 0.338 (inactive).
For `Cc1cc2c(nc1C)CCCCN2CC(C)ON=C[C@@H](C)[C@H](OCc1ccccc1)C(C)C` (stereo partly specified), the z-score was 2.44 (inactive).
For `CCOC(=O)[C@H](CC(C)C)NC(=O)CCC1CC(OC(=O)NCc2cccc3ccccc23)CC2(CCCC(COC(=O)NCCC(C)C)O2)O1` (stereo partly specified), the z-score was 0.563 (inactive).
With `CC(C)CON=C1C[C@@H](O)[C@@H](O)[C@@H]2[C@@H]3C(=O)N(C[C@@H]4CCCO4)C(=O)[C@@H]3CC[C@@H]12` the z-score was -0.0246 (inactive).
In the case of `C=CC[C@@H]1C=C[C@H](ON=C(C)CCC(=O)OC[C@H]2O[C@H](c3ccccc3)C=C[C@@H]2Oc2ccc(OC)cc2)[C@@H](CO)O1`, the z-score is reported as -0.24 (inactive).
In the case of `CO[C@@H]1COC(=O)CC=C[C@@H](C)[C@@H]2C=C[C@H](O)[C@@H](COC(=O)CC=C[C@H]1C)O2`, the z-score is reported as 0.877 (inactive).
With `COC(=O)[C@H](C)NC(=O)CCC1CC(OC(=O)NCc2cccc3ccccc23)CC2(CCCC(COC(=O)NCC(c3ccccc3)c3ccccc3)O2)O1` (stereo partly specified) the z-score was -0.437 (inactive).

Test: forskolin-driven CRE-LacZ activity in PC12 – cell-based, CRE-LacZ reporter, forskolin-stimulated, primary screen (AID 1146);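 further: PC12 cells with 6xCRE LacZ reporter stimulated by forskolin 10 µM; beta-galactosidase reporter signal reflecting CREB driven transcription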
Settings: luminescence, 4.5 h, higher = more signal, called active from +8 up or from −8 down
In the case of `CCN1C(=O)[C@@H]2[C@H]3C(=CC[C@@H]2C1=O)C1(OCCCO1)[C@H]1O[C@H]1[C@H]3O`, the z-score is reported as 23.3 (active).
For `CCOC(=O)[C@H](Cc1ccccc1)NC(=O)CCC1CC(OC(=O)NCCc2ccc(F)cc2)CC2(CCCC(COC(=O)NCCc3ccccc3OC)O2)O1` (stereo partly specified), the z-score was -0.099 (inactive).
For `CCOC(=O)NN=C1C[C@@H](O)[C@@H](O)[C@@H]2[C@@H]3C(=O)N(c4cccc(Oc5ccccc5)c4)C(=O)[C@@H]3CC[C@H]12`, the z-score was 0.583 (inactive).
For `CCCCC#C[C@@H]1C=C[C@H](Oc2ccc(C(=O)OC)cc2)[C@@H](COC(=O)OCC)O1`, the z-score was 1.13 (inactive).
In the case of `CCCNC(=O)OC[C@H]1O[C@H](CCON=C(C)CCN2CCc3nc(CC)c(CC)cc3C2)C=C[C@@H]1Oc1ccc(OC)cc1`, the z-score is reported as 0.82 (inactive).
For `CCC1=NOC(CCC2CC(OC(=O)NCc3cccc4c3OCO4)CC3(CCCC(COC(=O)NCCc4ccccc4OC)O3)O2)C1` (stereo unspecified), the z-score was 0.214 (inactive).
In the case of `CO[C@@H]1COC(=O)CC=C[C@H](C)[C@H](OC)COC(=O)[C@H](C)NC(=O)CC=C[C@H]1C`, the z-score is reported as -0.463 (inactive).
With `C#CCCCON=C1C[C@@H](O)[C@@H](O)[C@@H]2[C@@H]3C(=O)N(C(C)(C)C)C(=O)[C@@H]3CC[C@H]12` the z-score was 0.0692 (inactive).
For `CCOC(=O)[C@H](Cc1ccccc1)NC(=O)CCC1CC(OC(=O)NCc2ccc3c(c2)OCO3)CC2(CCCC(COC(=O)NCCC(C)C)O2)O1` (stereo partly specified), the z-score was 0.0924 (inactive).
For `COC(=O)CC=C[C@@H](C)[C@@H](C=NO[C@H](C)c1cn([C@H](CO)Cc2ccccc2)nn1)NS(=O)(=O)c1ccc(C)cc1`, the z-score was 0.767 (inactive).
In the case of `CCN1C(=O)[C@H]2[C@H]3[C@H](O)[C@H](O)CC(=O)[C@@H]3CC[C@H]2C1=O`, the z-score is reported as -0.69 (inactive).
In the case of `CCO[C@H](c1cc(OC)cc([N+](=O)[O-])c1OC)[C@H](C)C=CCC(=O)OC`, the z-score is reported as -0.893 (inactive).
In the case of `COC(=O)[C@H](C)NC(=O)CCC1CC(OC(=O)NCCc2ccc(F)cc2)CC2(CCCC(COC(=O)NCc3cccc(C(F)(F)F)c3)O2)O1` (stereo partly specified), the z-score is reported as 0.144 (inactive).
For `CCOC(=O)[C@H](CC(C)C)NC(=O)CCC1CC(OC(=O)NCc2ccc3c(c2)OCO3)CC2(CCCC(COC(=O)NCc3cccc(C(F)(F)F)c3)O2)O1` (stereo partly specified), the z-score was 0.814 (inactive).
With `COC(=O)[C@H](C)NC(=O)CCC1CC(OC(=O)NCc2ccc3c(c2)OCO3)CC2(CCCC(COC(=O)NCc3cccc(C(F)(F)F)c3)O2)O1` (stereo partly specified) the z-score was -0.631 (inactive).
With `C[C@@H](c1ccccc1)N1C(=O)[C@H]2[C@H]3[C@H](O)[C@H](O)CC(=NO[C@@H]4O[C@H](CO)[C@@H](O)[C@H](O)[C@H]4O)[C@H]3CC[C@H]2C1=O` the z-score was 0.845 (inactive).
In the case of `CCc1cc2c(nc1CC)CCN(CCC(C)=NO[C@H](C)c1cn([C@H](CO)Cc3ccccc3)nn1)C2`, the z-score is reported as 0.406 (inactive).
In the case of `O=C1C[C@@H](O)[C@@H](O)[C@@H]2[C@@H]3C(=O)N(Cc4ccccc4)C(=O)[C@@H]3CC[C@@H]12`, the z-score is reported as 0.113 (inactive).
With `COc1ccc(O[C@H]2C=C[C@@H](c3ccccc3)O[C@@H]2CON=CC[C@@H]2C=C[C@H](OC(C)=O)[C@@H](COC(C)=O)O2)cc1` the z-score was 0.222 (inactive).
With `Cc1ccc(S(=O)(=O)n2c3ccccc3c3nnc(C(=O)c4ccccc4)nc32)cc1` the z-score was -1.15 (inactive).
In the case of `CCCNC(=O)OC[C@H]1O[C@H](CCON=C(C)CCC(=O)OC[C@H]2O[C@H](c3ccccc3)C=C[C@@H]2Oc2ccc(OC)cc2)C=C[C@@H]1Oc1ccc(OC)cc1`, the z-score is reported as 0.913 (inactive).
With `COC(=O)CC=C[C@@H](C)[C@H](OCc1cccc(-c2ccccc2)c1)C1CCCCC1` the z-score was -0.198 (inactive).
In the case of `O=C(NN=C1C[C@@H](O)[C@@H](O)[C@@H]2[C@@H]3C(=O)N(Cc4ccccc4)C(=O)[C@@H]3CC[C@@H]12)OCc1ccccc1`, the z-score is reported as 0.121 (inactive).
For `COc1ccc(COC(=O)NN=C2C[C@@H](O)[C@@H](O)[C@@H]3[C@@H]4C(=O)N(Cc5ccccc5)C(=O)[C@@H]4CC[C@H]23)cc1`, the z-score was -0.0005 (inactive).
With `COc1ccc(O[C@H]2C=C[C@@H](c3ccccc3)O[C@@H]2CON=C(C)CCC(=O)OC[C@H]2O[C@H](c3ccccc3)C=C[C@@H]2Oc2ccc(OC)cc2)cc1` the z-score was 0.593 (inactive).
With `CCCNC(=O)OC[C@H]1O[C@H](CCON=Cc2ccc(C(=O)N3[C@H](c4ccc(C)cc4)[C@@H](C)CC[C@H]3C(=O)OC)cc2)C=C[C@@H]1Oc1ccc(OC)cc1` the z-score was 1.16 (inactive).
For `CCOC(=O)CCN1C(=O)[C@H]2[C@H]3[C@H](O)[C@H](O)CC(=NNC(=O)OCc4ccccc4)[C@@H]3CC[C@H]2C1=O`, the z-score was -0.244 (inactive).
In the case of `C[C@@H](c1ccccc1)N1C(=O)[C@H]2[C@H]3[C@H](O)[C@H](O)CC(=NOCc4ccccc4)[C@H]3CC[C@H]2C1=O`, the z-score is reported as 0.0517 (inactive).
For `COC(=O)CC=C[C@@H](C)[C@@H](C=NOC[C@@H](O)[C@H]1O[C@@H]2OC(C)(C)O[C@@H]2[C@H]1O)NS(=O)(=O)c1ccc(C)cc1`, the z-score was 0.285 (inactive).
In the case of `O=C(NN=C1C[C@@H](O)[C@@H](O)[C@@H]2[C@@H]3C(=O)N(C4CCCCC4)C(=O)[C@@H]3CC[C@H]12)OCc1ccccc1`, the z-score is reported as -0.0351 (inactive).
With `Cc1cc2c(nc1C)CCCCN2CC(C)ON=C[C@@H](C)[C@H](OCc1ccccc1)C(C)C` (stereo partly specified) the z-score was 0.676 (inactive).
With `CCOC(=O)[C@H](CC(C)C)NC(=O)CCC1CC(OC(=O)NCc2cccc3ccccc23)CC2(CCCC(COC(=O)NCCC(C)C)O2)O1` (stereo partly specified) the z-score was -0.535 (inactive).
In the case of `CC(C)CON=C1C[C@@H](O)[C@@H](O)[C@@H]2[C@@H]3C(=O)N(C[C@@H]4CCCO4)C(=O)[C@@H]3CC[C@@H]12`, the z-score is reported as 0.436 (inactive).
In the case of `C=CC[C@@H]1C=C[C@H](ON=C(C)CCC(=O)OC[C@H]2O[C@H](c3ccccc3)C=C[C@@H]2Oc2ccc(OC)cc2)[C@@H](CO)O1`, the z-score is reported as -0.24 (inactive).
With `CO[C@@H]1COC(=O)CC=C[C@@H](C)[C@@H]2C=C[C@H](O)[C@@H](COC(=O)CC=C[C@H]1C)O2` the z-score was -0.0355 (inactive).
For `COC(=O)[C@H](C)NC(=O)CCC1CC(OC(=O)NCc2cccc3ccccc23)CC2(CCCC(COC(=O)NCC(c3ccccc3)c3ccccc3)O2)O1` (stereo partly specified), the z-score was 2.17 (inactive).
